Laboratory results as given in PubChem BioAssay (NCI).
The panel holds about 83,000 compounds, 20% with a hit somewhere; the sample as a whole holds those more often.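 Each cell line was grown in a 96-well plate and treated with one concentration of compound for 48 hours. Values below 10 were considered active.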 Active and inactive are the calls of the source.

test system: NCI-H522 lung; experiment: NCI-60 one-dose screen, 48 h (100 = growth as untreated, 0 = no growth, -100 = all killed); conditions: 10 µM unless noted

Compound | growth
COc1c(F)ccc(C(=O)Nc2ccc3nc(NC(=O)C4CCCN(S(=O)(=O)c5cccc(C(F)(F)F)c5)C4)sc3c2)c1F (stereo not drawn) | 85.2% (inactive)
Cc1ccc(S(=O)(=O)c2nc(S(=O)(=O)c3ccc(C)cc3)c(Cl)s2)cc1 | -89.5% (active)
COc1ccc2c(c1)c(-c1cc3nc(-c4cn(C)c5ncc(Br)cc45)cc(N)n3n1)cn2C | -72.1% (active)
COc1cccc(-c2nc(Nc3ccc(S(N)(=O)=O)cc3)c3ccccc3n2)c1 | 23.9% (inactive)
CCS(=O)(=O)N1CCCC(C(=O)Nc2nc3ccc(NC(=O)c4ccc(F)c(OC)c4F)cc3s2)C1 (stereo not drawn) | 52% (inactive)
C=C1CCC2C3(C)COC(c4ccccc4)OC3CCC2(C)C1CC(Sc1ccccc1)C1=CCOC1=O (stereo not drawn) | 3.01% (active)
Cc1cccc(-c2nc(Nc3cccc(S(N)(=O)=O)c3)c3ccccc3n2)c1 | 4.87% (active)
Brc1ccc(-c2n(Cc3ccc4ccccc4c3)c(-c3ccccc3)c(-c3ccccc3)[n+]2Cc2ccc3ccccc3c2)cc1 | -90.9% (active)
Cc1cc2nc3c([nH]c2cc1C)c1ccc(=O)cc1n3CCN(C)C | 19.8% (inactive)
N=C1N=C(SCc2nc3ccccc3[nH]2)NC(=O)/C1=C/c1ccc(Cl)cc1 | 92.7% (inactive)
COc1c(F)ccc(C(=O)Nc2ccc3nc(NC(=O)C4CCCN(S(=O)(=O)c5ccc(Br)c(F)c5)C4)sc3c2)c1F (stereo not drawn) | 81.9% (inactive)
C=C1CC[C@@H]2[C@]3(C)COC(c4cn[nH]c4-c4ccc(Br)cc4)O[C@@H]3CC[C@@]2(C)[C@@H]1C/C=C1/C(=O)OCC1O (stereo partly drawn) | -57.5% (active)
Cc1ccc2c(c1)nc(-c1ccccc1)n2CC(=O)N=Nc1c(O)[nH]c2ccc(Br)cc12 | -60.7% (active)
Cn1nc(C(F)(F)F)cc1-c1cc(Cl)c(COc2ccc(Cl)cc2)c(-c2ccc(Cl)c(C(F)(F)F)c2)c1O | -27.7% (active)
Cc1occc1C(=O)NN1C(=O)/C(=C/C=C/c2ccc([N+](=O)[O-])o2)SC1=S | -91.5% (active)
O=c1cc(-c2ccccc2)oc2cc(OCCCC[P+](c3ccccc3)(c3ccccc3)c3ccccc3)cc(O)c12 | -81.9% (active)
COc1c(F)ccc(C(=O)Nc2ccc3nc(NC(=O)C4CCCN(S(=O)(=O)c5cccc(Br)c5)C4)sc3c2)c1F (stereo not drawn) | 78.9% (inactive)
C=C1CC[C@@H]2[C@]3(C)COC(c4cn[nH]c4-c4ccc(F)cc4)O[C@@H]3CC[C@@]2(C)[C@@H]1C/C=C1/C(=O)OCC1O (stereo partly drawn) | -59.7% (active)
CCCCCCCS(=O)(=O)N1CCCC(C(=O)Nc2nc3ccc(NC(=O)c4ccc(F)c(OC)c4F)cc3s2)C1 (stereo not drawn) | 24.7% (inactive)
C=C1CCC2C3(C)COC(c4ccccc4)OC3CCC2(C)C1CC(NCc1ccccc1)C1=CCOC1=O (stereo not drawn) | 77.6% (inactive)
O=C(/C=C/Nc1ccc2oc(=O)ccc2c1)c1cc2cc(Br)ccc2oc1=O | 101% (inactive)
O=C(Cn1c(/C=C/c2ccccc2)nc2ccccc2c1=O)Nc1ccc(Cl)cc1 | 76.7% (inactive)
CC(C)CCNC(=O)N/C(N)=N/c1nc2ccccc2s1 | 54.2% (inactive)
Cn1cc(-c2cc(N)n3nc(-c4c[nH]c5ccccc45)cc3n2)c2cccnc21 | 31.3% (inactive)
CN(C)c1nc(NCCNS(=O)(=O)c2ccc(C(=O)/C=C/c3ccc(Cl)cc3)cc2)nc(Nc2ccc(F)cc2)n1 | -87.4% (active)

test system: A549/ATCC NSCLC; experiment: as above; conditions: 10 µM unless noted

Compound | growth
CN(C)c1nc(NCCNS(=O)(=O)c2ccc(C3=Nc4c(N)nc(N)nc4NC(c4ccc(C(F)(F)F)cc4)C3)cc2)nc(Nc2ccc(F)cc2)n1 (stereo not drawn) | 45.8% (inactive)
COc1ccc(-c2nc3cc(C)ccc3n2CC(=O)N=Nc2c(O)[nH]c3ccccc23)cc1 | -34% (active)
NS(=O)(=O)c1ccc(CCNC(=O)CSc2ccc(-c3ccc(Br)cc3)nn2)cc1 | 62% (inactive)
O=C(COc1ccc2c(c1)CCCC(=O)N2)NCc1ccccc1 | 103% (inactive)
CC1=C(C#N)C2=NNCC(c3ccccc3)=NN2C(c2ccccc2)=C1 | 99.3% (inactive)
CC1CCCCN1CCCNC(=O)N/C(N)=N/c1nc2ccccc2s1 (stereo not drawn) | 47.3% (inactive)
Cc1nc(Nc2ccccn2)sc1C(=O)CC(SCC(=O)Nc1ccc(Cl)cc1)c1ccccc1F (stereo not drawn) | 6.38% (active)
CCCSc1nc(Nc2ccc(S(N)(=O)=O)cc2)c(C#N)c(-c2cc(OC)c(OC)c(OC)c2)n1 | 17.9% (inactive)
Clc1cccc(N/N=C/c2c[nH]c3ccc(Br)cc23)n1 | 30.2% (inactive)
Cc1ccc(S(=O)(=O)c2nc(S(=O)(=O)c3ccc(C)cc3)c(N3CCN(C)CC3)s2)cc1 | 59.5% (inactive)
COc1c(F)ccc(C(=O)Nc2ccc3nc(NC(=O)C4CCCN(S(=O)(=O)c5ccc(C(F)(F)F)cc5)C4)sc3c2)c1F (stereo not drawn) | 75.3% (inactive)
COc1ccc(-c2ccnc(SCc3cc4ccccc4[nH]c3=O)n2)cc1 | 61% (inactive)
Cc1ccc(C2=NN(c3nc(-c4cc5ccccc5oc4=O)cs3)C(c3ccc(C)cc3)C2)cc1 (stereo not drawn) | 109% (inactive)
COc1c(F)ccc(C(=O)Nc2ccc3nc(NC(=O)C4CCCN(S(=O)(=O)c5cccc(C(F)(F)F)c5)C4)sc3c2)c1F (stereo not drawn) | 79.4% (inactive)
Cc1ccc(S(=O)(=O)c2nc(S(=O)(=O)c3ccc(C)cc3)c(Cl)s2)cc1 | 92.8% (inactive)
COc1ccc2c(c1)c(-c1cc3nc(-c4cn(C)c5ncc(Br)cc45)cc(N)n3n1)cn2C | -4.96% (active)
COc1cccc(-c2nc(Nc3ccc(S(N)(=O)=O)cc3)c3ccccc3n2)c1 | 27.7% (inactive)
CCS(=O)(=O)N1CCCC(C(=O)Nc2nc3ccc(NC(=O)c4ccc(F)c(OC)c4F)cc3s2)C1 (stereo not drawn) | 77.4% (inactive)
C=C1CCC2C3(C)COC(c4ccccc4)OC3CCC2(C)C1CC(Sc1ccccc1)C1=CCOC1=O (stereo not drawn) | 35.3% (inactive)

Compound | growth
Cc1cccc(-c2nc(Nc3cccc(S(N)(=O)=O)c3)c3ccccc3n2)c1 | 35.7% (inactive)
Brc1ccc(-c2n(Cc3ccc4ccccc4c3)c(-c3ccccc3)c(-c3ccccc3)[n+]2Cc2ccc3ccccc3c2)cc1 | -88.8% (active)
Cc1cc2nc3c([nH]c2cc1C)c1ccc(=O)cc1n3CCN(C)C | 28.4% (inactive)
N=C1N=C(SCc2nc3ccccc3[nH]2)NC(=O)/C1=C/c1ccc(Cl)cc1 | 109% (inactive)
COc1c(F)ccc(C(=O)Nc2ccc3nc(NC(=O)C4CCCN(S(=O)(=O)c5ccc(Br)c(F)c5)C4)sc3c2)c1F (stereo not drawn) | 73.7% (inactive)
C=C1CC[C@@H]2[C@]3(C)COC(c4cn[nH]c4-c4ccc(Br)cc4)O[C@@H]3CC[C@@]2(C)[C@@H]1C/C=C1/C(=O)OCC1O (stereo partly drawn) | -30.5% (active)
Cc1ccc2c(c1)nc(-c1ccccc1)n2CC(=O)N=Nc1c(O)[nH]c2ccc(Br)cc12 | -45.4% (active)
Cn1nc(C(F)(F)F)cc1-c1cc(Cl)c(COc2ccc(Cl)cc2)c(-c2ccc(Cl)c(C(F)(F)F)c2)c1O | 2.95% (active)
Cc1occc1C(=O)NN1C(=O)/C(=C/C=C/c2ccc([N+](=O)[O-])o2)SC1=S | 6.62% (active)
O=c1cc(-c2ccccc2)oc2cc(OCCCC[P+](c3ccccc3)(c3ccccc3)c3ccccc3)cc(O)c12 | -56% (active)
COc1c(F)ccc(C(=O)Nc2ccc3nc(NC(=O)C4CCCN(S(=O)(=O)c5cccc(Br)c5)C4)sc3c2)c1F (stereo not drawn) | 75.6% (inactive)
C=C1CC[C@@H]2[C@]3(C)COC(c4cn[nH]c4-c4ccc(F)cc4)O[C@@H]3CC[C@@]2(C)[C@@H]1C/C=C1/C(=O)OCC1O (stereo partly drawn) | -14.2% (active)
CCCCCCCS(=O)(=O)N1CCCC(C(=O)Nc2nc3ccc(NC(=O)c4ccc(F)c(OC)c4F)cc3s2)C1 (stereo not drawn) | 60.5% (inactive)
C=C1CCC2C3(C)COC(c4ccccc4)OC3CCC2(C)C1CC(NCc1ccccc1)C1=CCOC1=O (stereo not drawn) | 75.9% (inactive)
O=C(/C=C/Nc1ccc2oc(=O)ccc2c1)c1cc2cc(Br)ccc2oc1=O | 101% (inactive)
O=C(Cn1c(/C=C/c2ccccc2)nc2ccccc2c1=O)Nc1ccc(Cl)cc1 | 33.8% (inactive)
CC(C)CCNC(=O)N/C(N)=N/c1nc2ccccc2s1 | 64.6% (inactive)
Cn1cc(-c2cc(N)n3nc(-c4c[nH]c5ccccc45)cc3n2)c2cccnc21 | 51.7% (inactive)
CN(C)c1nc(NCCNS(=O)(=O)c2ccc(C(=O)/C=C/c3ccc(Cl)cc3)cc2)nc(Nc2ccc(F)cc2)n1 | -23.5% (active)
